# Compounds with a hit are over-represented: about 0.59% of the library has one in this group of screens.
# RXFP1 antagonist = qHTS Assay for Antagonists of the Relaxin Receptor RXFP1 | AID 1259400, 2018 | activity change, negative = inhibition, % at 57.5 µM | 350,000 compounds, 0.59% hits | HEK293-RXFP1, relaxin-stimulated cAMP HTRF, 30 min; active compounds read low;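 active = activity change of -60% or lower, but not beyond a set lower limit; inconclusive = change between -60% and -40%, or beyond the set limit; inactive = change above -40%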
# B2AR arrestin = qHTS assay of beta-arrestin-biased ligands of beta2-adrenergic receptor; Beta-2 adrenergic receptor (Homo sapiens), P07550; beta-arrestin recruitment to beta2AR, cell-based reporter; Potency, µM (series often up to 46.1 µM), hits mostly activators; 330,000 compounds, 0.02% hits; AID 492947, 2010; also: nearly all actives have a fitted effect of over 65% in size
# Target sequence (P07550 whole entry, looked up): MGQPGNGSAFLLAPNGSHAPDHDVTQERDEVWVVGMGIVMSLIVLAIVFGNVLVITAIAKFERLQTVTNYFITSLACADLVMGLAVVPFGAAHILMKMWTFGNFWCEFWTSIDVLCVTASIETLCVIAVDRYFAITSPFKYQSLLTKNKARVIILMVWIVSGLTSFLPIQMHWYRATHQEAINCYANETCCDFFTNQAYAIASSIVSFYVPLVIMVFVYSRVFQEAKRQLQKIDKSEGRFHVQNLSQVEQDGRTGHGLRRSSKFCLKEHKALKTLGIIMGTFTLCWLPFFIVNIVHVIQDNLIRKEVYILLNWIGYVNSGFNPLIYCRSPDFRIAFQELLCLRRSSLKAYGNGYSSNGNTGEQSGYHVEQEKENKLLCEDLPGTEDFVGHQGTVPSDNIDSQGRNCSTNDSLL
# RXFP1 agonist = qHTS Assay for Agonists of the Relaxin Receptor RXFP1 | Relaxin receptor 1 (Homo sapiens), Q9HBX9 | HEK293T-RXFP1 cAMP TR-FRET, 30 min; response scale: percent of porcine relaxin response, buffer zero | Potency, µM (highest dose often 57.5 µM), usual class: activators | 370,000 compounds, 0.3% hits | AID 2676, 2010; also: nearly all actives have a fitted effect of over 60% in size
#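 cAMP rise read by TR-FRET after 30 min, 37C compound exposure (up to 58 uM) in RXFP1-transfected HEK293 cells with Ro 20174 present. EC50 from Hill-equation fits, with 29 nM porcine relaxin as 100% and buffer as basal.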
# Chronic BCR inh = qHTS Assay to Find Inhibitors of Chronic Active B-Cell Receptor Signaling; ABC-DLBCL IkBa-CBG/CBR reporter, luminescence ratio, 4 h; 340,000 compounds, 0.05% hits; Potency, µM (top dose mostly 46.1 µM), most hits filed as inhibitors; active = well fitted inhibition curve with a large enough effect in the signal ratio, with a control signal flat, not every such curve was filed as active; inconclusive = small, poorly fitted or top-dose-only effect, or effect the other way, or a change in a side signal; the % refers to the signal ratio
#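 TMD8 human ABC-DLBCL cells with doxycycline-inducible IκBα–green luciferase fusion and unfused red luciferase, in 0.5% FBS medium; compounds up to 46 uM, 4 h at 37C. Green/red luminescence ratio, filter-overlap corrected, fitted to concentration-response curves.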
# Numbers stand for hits; n = inactive; u = inconclusive; x = no result shown. Unless noted, calls follow the shape of the dose curve; as a rule, active = well fitted activation curve with a large enough effect; inconclusive = small, poorly fitted or top-dose-only effect; inactive = flat fitted curve, though single readings scatter.
SMILES,RXFP1 antagonist,B2AR arrestin,RXFP1 agonist,Chronic BCR inh
CC(C)c1ccccc1NC(=S)NC(=O)C1CCCCC1,-65,n,x,n
COC(=O)c1[nH]c2ccc(Br)cc2c1NC(=O)CN1CCN(C2CCCCC2)CC1,-63.2,n,n,u
Cc1nc2ccccn2c1C(=O)NNC(=S)Nc1ccccc1,-89.4,n,n,u
O=[N+]([O-])c1ccc(N/N=C/c2ccc(O)c(O)c2O)c(S(=O)(=O)N2CCOCC2)c1,-85.0,n,n,n
CCc1cccc(NCc2ccccc2-c2nnc(-c3ccccc3Cl)o2)c1,n,x,n,x
CCn1c(/C=C/c2ccc(O)cc2)nc2ccccc2c1=O,-70.7,n,n,u
COc1ccc2nc(NC(=O)c3nc(S(=O)(=O)Cc4ccc(C)cc4)ncc3Cl)sc2c1,-91,x,n,x
CC1=NN(c2ccccc2)C(=O)C1N=Nc1ccc(C)cc1 (stereo not given),x,n,n,n
O=C(Nc1cc(-c2nc3cc(Cl)ccc3o2)ccc1Cl)c1ccco1,x,x,n,x
CCc1nn(CC(=O)NC(C)CC)c(=O)c2cc3occc3n12 (stereo not given),x,x,n,x
COC(=O)c1[nH]c2ccc(C)cc2c1NC(=O)CCN1CCN(C2CCCCC2)CC1,x,n,n,u
COCCNC(=O)c1ccc(Cn2c(=S)[nH]c3cc4c(cc3c2=O)OCO4)cc1,-104,n,n,n
COc1ccccc1NC(=O)N1CCN(c2ccnc3cc(Cl)ccc23)CC1,n,n,n,u
COC(CNC(=O)c1ccc(Cn2c(=S)[nH]c3cc4c(cc3c2=O)OCO4)cc1)OC,-98,n,n,n
Nc1cc(C(=O)O)ccc1N1CCCCCC1,n,n,n,n
CCOC(=O)c1cc(-c2ccc(OC)cc2)n(CCC(=O)NCCc2ccccc2)c1C,-62,x,n,n
C=CCn1c(CCn2c3ccccc3c3ccccc32)n[nH]c1=S,u,u,n,n
NC(=O)c1cccc(N=Cc2cc(Cl)cc(Cl)c2O)c1,n,n,n,n
O=C(NCCCCc1ccccc1)c1nn(-c2ccccc2)nc1CO,-69,x,n,x
CC(Cc1cccc(C(F)(F)F)c1)NCCOC(=O)c1ccccc1 (stereo not given),n,n,n,n
O=C(Nc1ccc(S(=O)(=O)N2CCOCC2)cc1)c1cc(-c2cc(Cl)ccc2O)n[nH]1,-60,n,n,u
CCC(=O)NC(c1ccc(Cl)cc1Cl)c1ccc2cccnc2c1O (stereo not given),-97.7,n,n,u
COc1cc(S(=O)(=O)n2cnc(C)c2)ccc1Br,n,n,n,n
NS(=O)(=O)c1cc2c(cc1Cl)CN(C1CCCCC1)C2=O,n,x,x,x
c1ccc(Nc2nc(Nc3ccccc3)nc(N3CCNCC3)n2)cc1,-100.5,n,n,n
SMILES,RXFP1 antagonist,B2AR arrestin,RXFP1 agonist,Chronic BCR inh
COc1ccc(-c2noc(-c3ccc(NCCc4ccccc4)c([N+](=O)[O-])c3)n2)cc1OC,x,x,n,x
O=C(NCC(c1ccccc1)c1ccccc1)c1nn(-c2ccccc2Cl)nc1CO,-66,x,n,x
CCOC(=O)N1CCN(C(=O)C2CCN(C(=O)c3ccccc3C)CC2)CC1,-102.1,x,x,x
CCCCCCCCCCCCCCNCCO,n,x,x,x
O=C(NCCSCc1ccco1)Nc1cc(Cl)cc(Cl)c1,-71.4,n,n,n
COC(=O)C(Nc1ccccc1Cl)(c1cc(C)c(O)c(C)c1)C(F)(F)F (stereo not given),-64,n,n,u
COc1cc(SSc2cc(OC)cc([N+](=O)[O-])c2N)c(N)c([N+](=O)[O-])c1,n,14.1µM,n,u
Cc1ccc(CN2C(=O)C(=O)c3cc(Br)cc(C)c32)cc1,-62,x,n,x
Cn1c(-n2cccc2)c(-c2c(-c3ccccc3)[nH]c3c2c(=O)n(C)c(=O)n3C)c(=O)n(C)c1=O,n,x,n,x
COCCNC(=O)/C(C#N)=C/c1cccc(NC(=O)c2ccccc2Cl)c1,u,n,n,u
COc1ccc(C2c3c(n(C)c4ccccc34)C(=O)N2CC(=O)Nc2cccc(Cl)c2)cc1 (stereo not given),n,x,n,x
O=c1[nH]c(=O)n([C@H]2O[C@H](CO)[C@@H](O)[C@@H]2O)cc1/C=C\Br,n,x,x,x
O=[N+]([O-])c1ccc(NN=Cc2cccc(O)c2)nc1,n,x,x,x
CN(CC(=O)Nc1ccccc1Cl)C(=O)COC(=O)Cc1c(F)cccc1Cl,n,n,13µM,n
COc1cc(C=C2CCC/C(=C\c3ccc(O)c(OC)c3)C2=O)ccc1O,-95.2,x,x,x
CCN(C(=O)c1cnc(N2CCOCC2)c2ccccc12)c1cc(C)ccc1C,n,x,n,x
CCCC/C(O)=C/c1nc2ccccc2[nH]c1=O,n,n,n,15µM
CC1(C)CC(=O)C2=C(C1)c1c(ccc3ccccc13)NC2c1ccc(C(=O)O)cc1 (stereo not given),n,n,n,u
COc1ccc(Cn2nc(-c3ccccc3)c(N3CCCCC3)cc2=O)cc1,n,n,n,u
CCc1cc(=O)[nH]c(SCc2nc(-c3ccccc3)no2)n1,n,x,n,x
Cc1ccccc1NC(=O)CSc1nnc(-c2ccco2)c(-c2ccco2)n1,n,n,n,n
Cc1ccccc1-c1n[nH]c(=S)o1,n,n,16µM,n
NC(=S)N/N=C1\CC(c2ccc3c(c2)OCCCO3)Oc2ccc(F)cc21 (stereo not given),-61.3,u,n,17.8µM
O=c1cc(-c2ccccc2Cl)oc2ccc([N+](=O)[O-])c(O)c12,x,n,n,n
CC(C)Oc1ccc(C(=O)NC2CCCCC2)cc1,n,n,n,u
SMILES,RXFP1 antagonist,B2AR arrestin,RXFP1 agonist,Chronic BCR inh
CN(C/C=C/c1ccccc1)Cc1cccc2ccccc12,-69,n,n,x
CC1(C)O[C@@H]2[C@H](O1)[C@@H](COS(=O)(=O)O)O[C@H]2n1cnc2c(N)ncnc21,x,n,16µM,u
NC(=O)c1cc[n+](CC2=C(C(=O)[O-])N3C(=O)[C@@H](NC(=O)Cc4cccs4)[C@H]3SC2)cc1,n,x,x,x
S=c1nc2ccccc2c2nc(-c3ccccc3)[nH]n12,n,3.98µM,n,u
O=C(c1ccc2c(=O)n3c(nc2c1)CCCCC3)N1CCN(c2ccccc2)CC1,n,n,n,n
Cc1ccnc(Nc2nc(-c3ccc(F)cc3)cs2)c1,-66.3,n,n,u
Cn1c(=O)c(C(=O)COc2ccc(C#N)cc2)c(N)n(Cc2ccccc2)c1=O,n,n,18µM,n
O=C(/C=C/c1ccccc1)/C=C/c1ccccc1,-67,u,n,u

# Screening data: PubChem BioAssay, National Center for Advancing Translational Sciences (NCATS)
